Compounds with a hit are over-represented: about 7% of the library has one in this group of screens.
a7 integrin act = qHTS for Activators of Integrin-Mediated Alleviation for Muscular Dystrophy; Potency, µM (doses to about 38.3 µM), usual class: activators; alpha7betagal myoblasts, beta-gal FDG fluorescence, 48 h; AID 624291, 2012; actives 0.064% (n = 350,000); note: nearly all actives have a fitted effect of over 60% in size
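Alpha7betagal+/- myoblasts (passage 13) were plated 16-24 hr, then exposed to compounds (1:260 dilution of DMSO stock) for 48 hours at 37C. After MPER lysis, β-galactosidase reporter activity was read as FDG fluorescence (ex 480/em 540) after 30 minutes.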
DRD3 agonist = qHTS of D3 Dopamine Receptor Agonist: qHTS; D(3) dopamine receptor (Homo sapiens), P35462; D3R DiscoveRx beta-arrestin cells, luminescence, 90 min; max activation, %; actives 0.58% (n = 410,000); AID 652048, 2013; in the data active = max activation above about 30%
Target sequence (P35462 whole entry, looked up): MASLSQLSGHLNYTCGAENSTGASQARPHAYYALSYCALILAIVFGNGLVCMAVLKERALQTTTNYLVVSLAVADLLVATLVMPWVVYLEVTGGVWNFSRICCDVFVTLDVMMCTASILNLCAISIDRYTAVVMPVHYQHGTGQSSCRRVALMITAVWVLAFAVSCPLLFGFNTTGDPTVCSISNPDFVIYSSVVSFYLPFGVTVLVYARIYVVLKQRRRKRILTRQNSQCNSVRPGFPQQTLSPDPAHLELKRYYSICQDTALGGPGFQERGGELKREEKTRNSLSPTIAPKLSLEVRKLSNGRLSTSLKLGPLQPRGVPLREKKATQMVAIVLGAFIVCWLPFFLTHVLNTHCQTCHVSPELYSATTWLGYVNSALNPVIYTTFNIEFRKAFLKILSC
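Agonist mode: compounds and dopamine controls were applied to plated cells for 90 min at 37 degrees C after an overnight attachment at 1500 cells/well. Luminescent read-out followed 30 - 60 minutes at room temperature with DiscoveRx detection reagent.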
ATXN2 expr inh = Primary qHTS for Inhibitors of ATXN expression; HEK-293 ATXN2-luciferase reporter, luminescence, 24 h; Potency, µM (doses to about 57 µM), actives largely listed as inhibitors; actives 0.72% (n = 360,000); note: nearly all actives have a fitted effect of over 55% in size
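qHTS (up to 57 uM final) was run with 24 h compound exposure of reporter cells at 37 °C. Each well was multiplexed: SteadyGlo luminescence measured ATXN2-luciferase expression after a fluorogenic Gly-Phe-AFC viability readout (25 uM final).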
DRD3 antagonist = qHTS of D3 Dopamine Receptor Antagonist: qHTS. D3R cells, DiscoveRx beta-arrestin luminescence, antagonist mode; hits give low values. D(3) dopamine receptor (Homo sapiens), P35462. actives 2.5% (n = 360,000). max response, negative = inhibition, %. AID 652054, 2013; in the data active = max response below about -50%; inconclusive = no clear call, values can overlap the other calls
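Cells plated overnight at 1500 cells/well, then exposed to library compounds with dopamine controls for 90 minutes at 37 degrees C. DiscoveRx reagent added for 30–60 minutes at room temperature; luminescence read, quantitative HTS format.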
IL-1B inflam inh = qHTS for Inhibitors of Inflammasome Signaling: IL-1-beta AlphaLISA Primary Screen. actives 4.7% (n = 360,000). AID 743279, 2014. activity change, % at 57.5 µM. THP-1 LPS/ATP IL-1B secretion, AlphaLISA, 16 h; hits give low values; in the data active = activity change below about -50%; inconclusive = mostly about -30% to -49%
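THP-1 cells pretreated 1 hr with compounds (up to 57.5 uM final), then stimulated with LPS (250 ng/mL final) plus ATP (1.25 mM final); secreted IL-1B measured by AlphaLISA after 16 hr, decreased signal indicating inhibition.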
S2 tox = Viability Counterscreen for Primary qHTS for Inhibitors of ATXN expression. S2 cells (HEK-293 line with an ATXN2-luciferase reporter) viability, CellTiter-Fluor protease fluorescence, 24 h. Potency, µM (titrated, usually from 56.7 µM), usual class: cytotoxic. actives 0.49% (n = 400,000). AID 651635, 2014; note: nearly all actives have a fitted effect of over 40% in size
A number is an active result; - = inactive; ? = inconclusive; . = not tested or not shown; [ ] = dose if it differs, or a comment. Unless noted, calls come from the whole dose curve; as a rule, active = well fitted curve in the direction sought with a large enough effect; inconclusive = small, poorly fitted or top-dose-only effect, or another doubt; inactive = no such curve, though single readings can be large; an effect the other way counts as inactive or inconclusive.

SMILES	a7 integrin act	DRD3 agonist	ATXN2 expr inh	DRD3 antagonist	IL-1B inflam inh	S2 tox
COc1ccccc1C(=O)NC(=O)COC(=O)Cc1ccccc1[N+](=O)[O-]	-	-	-	-	-	-
Cc1cc(C(=O)c2ccccc2)c(NC(=O)CCl)s1	-	-	-	-	-100	?
COc1ccc(C(O)P(=O)(OC(C)C)c2ccc(N(C)C)cc2)c(OC)c1 (centres undefined)	-	-	.	-	-	-
O=C(Oc1cccnc1)c1ccc(Cl)cc1	-	-	.	-	-	.
N=c1ccn(Cc2ccc(Cl)cc2)cc1	-	-	?	-	-	-
CCOc1ccccc1NC(=O)c1oc2ccccc2c1NC(=O)C1CC1	-	-	-	-	-	-
O=C(COC(=O)c1ccccc1Cl)Nc1cccnc1Cl	-	-	-	-	-	-
CN1CCN(NC(=O)/C=C/c2ccc(Br)cc2)CC1	?	-	-	-	-	-
CC1C/C(=N\NC(=O)CCc2ccc(S(=O)(=O)N3CCOCC3)cc2)CC(C)(C)C1 (centres undefined)	-	-	-	-	-	-
CC(C)CC(=O)NC(c1ccccc1)c1c(O)ccc2ccccc12 (centres undefined)	-	-	-	-	-80	-
COC(=O)[C@H]1C[C@@H]1[C@H](NS(=O)(=O)c1ccc2ccccc2c1)c1ccccc1	-	-	-	-	-	-
CNCC(O)CN(c1ccccc1)c1ccccc1 (centres undefined)	-	-	-	-	?	-
CCOP(=O)(OCC)/C(=N/OC(=O)c1ccccc1C)C(N)=O	-	-	-	?	-103.5	-
O=[N+]([O-])c1csc2ccccc12	-	-	-	-	-	-
CCc1nc2c(OCCOc3ccc(F)cc3)cccn2c1N(C)C(=O)c1ccc(C)cc1	.	-	?	-	-60	-
C(=N\Nc1nccc(-c2cccnc2)n1)/c1ccccc1	-	-	.	-	-54	-
Cc1ccc2nc(-c3ccc(C)o3)c(Nc3ccc4c(c3)OCCO4)n2c1	.	-	-	.	.	?
Cc1c(C)c2cc(Cl)c(OC(C)C(=O)NCCN3CCOCC3)cc2oc1=O (centres undefined)	-	-	-	-	-	-
CCN(CC)c1cc2c(c3c1ccn3C)C1CCC2C1 (centres undefined)	.	-	-	-61.3	-	-
O=C(COC(=O)c1cccnc1Nc1ccccc1F)NCCN1C(=O)CSC1=O	-	-	-	-57	-	-
Cc1cc(N2CCOCC2)ccc1/C=C\[N+](=O)[O-]	-	-	?	-	-222.5	?
CN(C)S(=O)(=O)c1cccc(NC(=O)CSc2nc3ccccc3[nH]2)c1	-	-	-	-	-61.0	-
COc1cccc(CN2CCN(Cc3cccc(Oc4ccccc4)c3)CC2)c1OC	-	-	-	-59	-	-
CCOc1cccc(-c2nnc3sc(C4CCCCC4)nn23)c1	-	-	-	-	?	-
S=c1nc(-c2ccc(Br)cc2)[nH]c2ccccc12	-	-	-	-	-	-
SMILES	a7 integrin act	DRD3 agonist	ATXN2 expr inh	DRD3 antagonist	IL-1B inflam inh	S2 tox
COc1ccc(NC2C=CS(=O)(=O)C2)c(OC)c1 (centres undefined)	-	-	-	-	-61	-
COc1ccccc1N(CC(=O)NC1CCCC1)C(=O)c1oc(C(C)(C)C)cc1C	-	-	?	-	-91.5	-
N#Cc1c(-c2ccc(Cl)cc2)n(O)c2ccccc12	-	-	-	-	-54	?
CCOC(=O)c1oc2cccc(OCC(O)CNC(C)C)c2c1C (centres undefined)	-[7.66 µM]	-	?	-	-50	-
COc1cc(OC)c(Nc2c3c(nc4nc(-c5cccs5)nn24)CCCC3)cc1Cl	.	-	-	.	.	28.2µM
O=C(c1ccc(Cl)nc1)c1cccs1	-	-	-	-	-	-
COc1ccc(C(Sc2ccccc2)c2ccccc2)cc1OC (centres undefined)	-	-	-	-	-	-
Cc1ccc(-n2c(O)c(/C=C3/C(c4ccccc4)=Nc4ccccc43)c(=O)[nH]c2=O)cc1	-	-	-	-	-58	-
CCN1CCN(Cc2cccc(Oc3ccccc3)c2)CC1	-	-	-	-52	-	-
CSc1ccc(CN2CCc3c([nH]c4ccccc34)C2)cc1	-	-	-	?	-73	?
C/C(=N/NC(=O)c1cc2ccccc2cc1O)C1C(=O)c2ccccc2C1=O	-	-	-	-56	-	-
CCOCCCNC(=S)N1CCCN(c2nc3c(C)c(C)ccc3cc2C#N)CC1	-	-	?	-	?	?
CS(=O)(=O)c1ccc([C@@H](O)[C@@H](CO)NC(=O)C(Cl)Cl)cc1	.	-	-	-51	-	-
CCCCn1c(=NC(C)=O)c(C#N)cc2c(=O)n3cccc(C)c3nc21	-	-	-	-	-	-
COc1ccc(OC)c(S(=O)(=O)N2CCC(C(=O)N3CCN(c4ccc(F)cc4)CC3)CC2)c1	-	-	-	-	-	-
Cc1ccc(NC(=O)c2cccnc2)cc1S(=O)(=O)N1CCOCC1	-	-	-	-	-	-
CSCC[C@H](NC(=O)c1ccc(Cl)c([N+](=O)[O-])c1)c1nc2ccccc2[nH]1	-	-	?	-95	-102	?
O=C1NC[C@@H](CCCCN2C[C@H](Cc3ccccc3)N(Cc3ccccc3)C(=O)C2=O)N(CC2CCCCC2)C1=O	.	-	-	-	-	-
O=C(CCNC(=O)c1ccccc1Cl)Nc1nc(-c2ccc3ccccc3c2)cs1	-	-	-	-	?	-
Oc1[nH]c2ccccc2c1N=NC(=S)N1CCOCC1	-	-	.	-	-	3.2µM
Cc1nc(Nc2ccc(Cl)c(Cl)c2)sc1C(=O)Nc1ccccc1	-	-	?	-	-	?
O=C1C=CC(=O)N1CCCCCCN1C(=O)C=CC1=O	-	-	?	-72.2	-98.4	.
CCc1nc2c(OCc3ccccc3C(=O)OC)cccn2c1N(C)C(=O)CC(C)C	.	-	-	-	-	-
Cc1cccc(NC(=O)Cn2nc(-c3ccco3)ccc2=O)c1C	-	-	-	-	-	-
Cc1oc2ncn(CC(C)C)c(=O)c2c1C(=O)Nc1cc(F)ccc1F	.	-	35µM	.	.	?
CCn1cc(Cl)c(C(=O)Nc2ccccc2C(N)=O)n1	-	48	-	-	-	-
O=S(=O)(NCC1CCN(S(=O)(=O)c2ccccc2)CC1)c1ccccc1	-	-	-	-	-	-
